# Results from the supplement of paper PMC8728848.
# The full list was thinned out, with the strongest signals kept by preference.
# B1: MIC2 (Toxoplasma gondii), S8F9G8 (protein)
# chain: MRLQREAVFGLMFACGMWMWPSEVAGGGWSIVDALRKRYDTSRGGDANGVDTSGVEDVIQSESAIGAAEGCTNQLDICFLIDSSGSIGIQNFRLVKQFLHTFLMVLPIGPEEVNNAVVTYSTDVHLQWDLQSPNAVDKQLAAHAVLDMPYKKGSTNTSDGLKACKQILFTGSRPGREHVPKLVIGMTDGESDSDFRTVRAAKEIRELGGIVTVLAVGHYVKHSECRSMCGCSGTSDDDSPCPLYLRADWGQLATAIKPMLKEVCKTLPQDAICSDWSAWSPCSVSCGDGSQIRTRTEVSAPQPGTPTCPDCPAPMGRTCVEQGGLEEIRECSAGVCAVDAGCGVWGEWSAWSASCGNATRKRERTRYNDPPPQGAGRRCENQDPPVLQEQTEEATLAPCITIPPTPPEWAAWSDCTVTCGGGNRHRVRNALPPGLGSQNGESDESLVSKLWPGTDLRQEEACNTSPCPINATCGQFEEWSTCSVSCGGGLKTRSRNPWNEDQQHGGLSCEQQHPGGRTETITCNPQACPVDERPGEWAEWGECSVTCGDGVRERRRGKSLVEAKFGGRTIDQQNEALPEDLKIKNVEYEPCSYPACGASCTYVWSDWNKCVCPMGYQARHAAVKFDYRNKPCDLPTFETKACSCGETNPVPSEGTTPGAPGATGPEQPNQRPLPEGSDENETPTNEEGEQSKKESGSGIAGAIAGGVIGGLILLGAAGGASYHYYLSSSVGSPSAEIEYEADDGATKVVMEEEKETLVPVDDDSDMWME
# B2: SLP (Clostridium difficile), Q183M8 (protein)
# chain: MATTGTQGYTVVKNDWKKAVKQLQDGLKDNSIGKITVSFNDGVVGEVAPKSANKKADRDAAAEKLYNLVNTQLDKLGDGDYVDFSVDYNLENKIITNQADAEAIVTKLNSLNEKTLIDIATKDTFGMVSKTQDSEGKNVAATKALKVKDVATFGLKSGGSEDTGYVVEMKAGAVEDKYGKVGDSTAGIAINLPSTGLEYAGKGTTIDFNKTLKVDVTGGSTPSAVAVSGFVTKDDTDLAKSGTINVRVINAKEESIDIDASSYTSAENLAKRYVFDPDEISEAYKAIVALQNDGIESNLVQLVNGKYQVIFYPEGKRLETKSLEHHHHHH
# Key:
# Experiment in all cases: glycan array binding signal (z-score within array); higher = stronger binding
# Details in all cases: glycan notation: IUPAC condensed, linker removed
# Fuc(a1-2)Gal(b1-3)GlcNAc = target: Fuc(a1-2)Gal(b1-3)GlcNAc
# How it was run: (§1)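 Glycan array binding is given as a within-array Z-score, which can be read as non-binding when negative. The arrays, 3228 of them, came from the Consortium for Functional Glycomics database and were retained only where the protein sequence was available. Z-scores were averaged across arrays of the same protein sequence at different concentrations or buffers and across linkers.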
# [1] = target: Fuc(a1-2)Gal(b1-3)GlcNAc(b1-3)Gal(b1-4)Glc
# How it was run: as §1
# [2] = target: Fuc(a1-2)[GalNAc(a1-3)]Gal(b1-4)GlcNAc(b1-3)Gal(b1-4)GlcNAc
# How it was run: as §1
# Fuc(a1-3)GlcNAc = target: Fuc(a1-3)GlcNAc
# How it was run: as §1
# [3] = target: Fuc(a1-3)[Gal3S(b1-4)]GlcNAc6S
# How it was run: as §1
# Fuc(b1-3)GlcNAc = target: Fuc(b1-3)GlcNAc
# How it was run: as §1
# [4] = target: Gal(b1-3)[Fuc(a1-4)]GlcNAc(b1-3)Gal(b1-3)[Fuc(a1-4)]GlcNAc
# How it was run: as §1
# [5] = target: Gal(b1-3)[Fuc(a1-4)]GlcNAc(b1-3)Gal(b1-4)[Fuc(a1-3)]GlcNAc
# How it was run: as §1
# [6] = target: Gal(b1-4)GlcNAc(b1-2)Man(a1-6)[GlcNAc(b1-2)Man(a1-3)]Man(b1-4)GlcNAc(b1-4)GlcNAc
# How it was run: as §1
# [7] = target: Gal3S(b1-4)[Fuc(a1-3)]Glc6S
# How it was run: as §1
# Gal3S4S(b1-4)GlcNAc = target: Gal3S4S(b1-4)GlcNAc
# How it was run: as §1
# Gal3S6S(b1-4)GlcNAc6S = target: Gal3S6S(b1-4)GlcNAc6S
# How it was run: as §1
# Gal4S(b1-4)GlcNAc = target: Gal4S(b1-4)GlcNAc
# How it was run: as §1
# [8] = target: GlcNAc(a1-4)Gal(b1-4)GlcNAc(b1-3)Gal(b1-4)Glc
# How it was run: as §1
# [9] = target: GlcNAc(a1-4)Gal(b1-4)GlcNAc(b1-3)Gal(b1-4)[Fuc(a1-3)]GlcNAc(b1-3)Gal(b1-4)[Fuc(a1-3)]GlcNAc
# How it was run: as §1
# [10] = target: GlcNAc(b1-2)Man(a1-3)[GlcNAc(b1-2)Man(a1-6)]Man(b1-4)GlcNAc(b1-4)[Fuc(a1-6)]GlcNAc
# How it was run: as §1
# [11] = target: GlcNAc(b1-4)GlcNAc(b1-4)GlcNAc(b1-4)GlcNAc(b1-4)GlcNAc(b1-4)GlcNAc
# How it was run: as §1
# Kdn(a2-3)Gal(b1-3)GlcNAc = target: Kdn(a2-3)Gal(b1-3)GlcNAc
# How it was run: as §1
# [12] = target: Man(a1-2)Man(a1-3)[Man(a1-2)Man(a1-6)]Man
# How it was run: as §1
# [13] = target: Man(a1-2)Man(a1-3)[Man(a1-2)Man(a1-6)]Man(a1-6)[Man(a1-2)Man(a1-2)Man(a1-3)]Man(b1-4)GlcNAc(b1-4)GlcNAc
# How it was run: as §1
# [14] = target: Neu5Ac(a2-3)Gal(b1-3)GalNAc(b1-3)Gal(a1-4)Gal(b1-4)Glc
# How it was run: as §1
# [15] = target: Neu5Ac(a2-3)Gal(b1-4)GlcNAc
# How it was run: as §1
# [16] = target: Neu5Ac(a2-3)Gal(b1-4)[Fuc(a1-3)]GlcNAc(b1-6)[Gal(b1-3)]GalNAc
# How it was run: as §1
# [17] = target: Neu5Ac(a2-3)[GalNAc(b1-4)]Gal(b1-4)Glc
# How it was run: as §1
# [18] = target: Neu5Ac(a2-3)[GalNAc(b1-4)]Gal(b1-4)GlcNAc(b1-3)GalNAc
# How it was run: as §1
# Neu5Ac(b2-6)GalNAc = target: Neu5Ac(b2-6)GalNAc
# How it was run: as §1
# [19] = target: Fuc(a1-2)Gal(b1-3)[Fuc(a1-4)]GlcNAc
# How it was run: as §1
# [20] = target: Fuc(a1-2)Gal(b1-4)GlcNAc(b1-2)Man(a1-3)[Fuc(a1-2)Gal(b1-4)GlcNAc(b1-2)Man(a1-6)]Man(b1-4)GlcNAc(b1-4)GlcNAc
# How it was run: as §1
# [21] = target: Fuc(a1-2)Gal(b1-4)[Fuc(a1-3)]GlcNAc
# How it was run: as §1
# [22] = target: Fuc(a1-2)[GalNAc(a1-3)]Gal(b1-3)GlcNAc
# How it was run: as §1
# [23] = target: Gal(a1-3)Gal(b1-3)[Fuc(a1-4)]GlcNAc(b1-2)Man(a1-3)[Gal(a1-3)Gal(b1-3)[Fuc(a1-4)]GlcNAc(b1-2)Man(a1-6)]Man(b1-4)GlcNAc(b1-4)GlcNAc
# How it was run: as §1
# [24] = target: Gal(a1-3)Gal(b1-4)[Fuc(a1-3)]GlcNAc
# How it was run: as §1
# [25] = target: Gal(a1-4)Gal(b1-4)GlcNAc(b1-2)Man(a1-3)[Gal(a1-4)Gal(b1-4)GlcNAc(b1-2)Man(a1-6)]Man(b1-4)GlcNAc(b1-4)GlcNAc
# How it was run: as §1
# Gal(b1-2)Gal = target: Gal(b1-2)Gal
# How it was run: as §1
# [26] = target: Gal(b1-3)GalNAc(b1-4)[Neu5Ac(a2-3)]Gal(b1-4)Glc
# How it was run: as §1
# [27] = target: Gal(b1-3)GlcNAc(b1-3)Gal(b1-4)Glc
# How it was run: as §1
# [28] = target: Gal(b1-3)GlcNAc(b1-3)Gal(b1-4)[Fuc(a1-3)]GlcNAc(b1-6)[Gal(b1-3)GlcNAc(b1-3)]Gal(b1-4)Glc
# How it was run: as §1
# [29] = target: Gal(b1-3)[Fuc(a1-4)]GlcNAc
# How it was run: as §1
# [30] = target: Gal(b1-3)[Fuc(a1-4)]GlcNAc(b1-2)Man(a1-3)[Gal(b1-3)[Fuc(a1-4)]GlcNAc(b1-2)Man(a1-6)]Man(b1-4)GlcNAc(b1-4)GlcNAc
# How it was run: as §1
# [31] = target: Gal(b1-3)[Fuc(a1-4)]GlcNAc(b1-2)Man(a1-3)[Gal(b1-3)[Fuc(a1-4)]GlcNAc(b1-2)Man(a1-6)]Man(b1-4)GlcNAc(b1-4)[Fuc(a1-6)]GlcNAc
# How it was run: as §1
# [32] = target: Gal(b1-4)GlcNAc(b1-2)Man(a1-3)[Gal(b1-4)GlcNAc(b1-2)Man(a1-6)]Man(b1-4)GlcNAc(b1-4)GlcNAc
# How it was run: as §1
# [33] = target: GalNAc(b1-4)GlcNAc(b1-2)Man(a1-3)[GalNAc(b1-4)GlcNAc(b1-2)Man(a1-6)]Man(b1-4)GlcNAc(b1-4)GlcNAc
# How it was run: as §1
# [34] = target: GlcNAc(b1-3)Gal(b1-4)GlcNAc(b1-3)Gal(b1-4)GlcNAc
# How it was run: as §1
# Kdn(a2-3)Gal(b1-4)Glc = target: Kdn(a2-3)Gal(b1-4)Glc
# How it was run: as §1
# [35] = target: Man(a1-2)Man(a1-2)Man(a1-6)[Man(a1-3)]Man
# How it was run: as §1
# [36] = target: Neu5Ac(a2-3)Gal(b1-3)GlcNAc6S
# How it was run: as §1
# [37] = target: Neu5Ac(a2-3)Gal(b1-3)[Fuc(a1-4)]GlcNAc(b1-3)Gal(b1-4)[Fuc(a1-3)]GlcNAc
# How it was run: as §1
# [38] = target: Neu5Ac(a2-3)Gal(b1-4)GlcNAc(b1-3)Gal(b1-4)GlcNAc
# How it was run: as §1
# [39] = target: Neu5Ac(a2-6)Gal(b1-4)GlcNAc(b1-3)Gal(b1-4)GlcNAc(b1-3)Gal(b1-4)GlcNAc
# How it was run: as §1
# Neu5Ac(a2-6)GalNAc = target: Neu5Ac(a2-6)GalNAc
# How it was run: as §1
# [40] = target: Neu5Ac9Ac(a2-3)Gal(b1-4)GlcNAc
# How it was run: as §1
binder,measurement,setting,value
B1,glycan array binding signal (z-score),Fuc(a1-2)Gal(b1-3)GlcNAc,-0.642
same,glycan array binding signal (z-score),[1],-0.779
same,glycan array binding signal (z-score),[2],-0.814
same,glycan array binding signal (z-score),Fuc(a1-3)GlcNAc,-0.671
same,glycan array binding signal (z-score),[3],3.68
same,glycan array binding signal (z-score),Fuc(b1-3)GlcNAc,0.622
same,glycan array binding signal (z-score),[4],-0.718
same,glycan array binding signal (z-score),[5],0.177
same,glycan array binding signal (z-score),[6],-0.816
same,glycan array binding signal (z-score),[7],4.19
same,glycan array binding signal (z-score),Gal3S4S(b1-4)GlcNAc,3.35
same,glycan array binding signal (z-score),Gal3S6S(b1-4)GlcNAc6S,3.06
same,glycan array binding signal (z-score),Gal4S(b1-4)GlcNAc,-0.874
same,glycan array binding signal (z-score),[8],-0.113
same,glycan array binding signal (z-score),[9],3.35
same,glycan array binding signal (z-score),[10],4
same,glycan array binding signal (z-score),[11],0.267
same,glycan array binding signal (z-score),Kdn(a2-3)Gal(b1-3)GlcNAc,-0.014
same,glycan array binding signal (z-score),[12],-0.278
same,glycan array binding signal (z-score),[13],0.876
same,glycan array binding signal (z-score),[14],0.008
same,glycan array binding signal (z-score),[15],0.221
same,glycan array binding signal (z-score),[16],3.24
same,glycan array binding signal (z-score),[17],0.279
same,glycan array binding signal (z-score),[18],1.93
same,glycan array binding signal (z-score),Neu5Ac(b2-6)GalNAc,-0.725
B2,glycan array binding signal (z-score),Fuc(a1-2)Gal(b1-3)GlcNAc,-0.17
same,glycan array binding signal (z-score),[1],3.53
same,glycan array binding signal (z-score),[19],-0.18
same,glycan array binding signal (z-score),[20],3.46
same,glycan array binding signal (z-score),[21],-0.174
same,glycan array binding signal (z-score),[22],-0.175
same,glycan array binding signal (z-score),[23],12.1
same,glycan array binding signal (z-score),[24],-0.186
same,glycan array binding signal (z-score),[25],0.537
same,glycan array binding signal (z-score),Gal(b1-2)Gal,-0.185
same,glycan array binding signal (z-score),[26],-0.141
same,glycan array binding signal (z-score),[27],3.65
same,glycan array binding signal (z-score),[28],-0.152
same,glycan array binding signal (z-score),[29],-0.182
same,glycan array binding signal (z-score),[30],7.99
same,glycan array binding signal (z-score),[31],5.55
same,glycan array binding signal (z-score),[32],-0.173
same,glycan array binding signal (z-score),[33],6.19
same,glycan array binding signal (z-score),[34],-0.209
same,glycan array binding signal (z-score),Kdn(a2-3)Gal(b1-4)Glc,-0.2
same,glycan array binding signal (z-score),[35],-0.17
same,glycan array binding signal (z-score),[36],-0.167
same,glycan array binding signal (z-score),[37],-0.057
same,glycan array binding signal (z-score),[38],-0.18
same,glycan array binding signal (z-score),[39],-0.187
same,glycan array binding signal (z-score),Neu5Ac(a2-6)GalNAc,-0.177
same,glycan array binding signal (z-score),[40],-0.188
